Measurements taken from PubChem BioAssay (NCATS).
“And” between values parts separate entries of the source, which are not always exact repeats. Equal values may be shown once. Records with an inconclusive call do not appear. The source made the active and inactive calls. Unless noted, the call rests on the fitted dose curve; in most records, active means well fitted curve in the direction sought with a large enough effect; inconclusive means small, poorly fitted or top-dose-only effect, or another doubt; inactive means no such curve, though single readings can be large; an effect the other way counts as inactive or inconclusive.

How the values were obtained:
[1] = tested on: Zika virus NS2B-NS3 protease; test: Primary screen GU AMC qHTS for Zika virus inhibitors (AID 1347154);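 further: 0% = no-inhibitor control and -100% = no-enzyme control; nearly all actives have a fitted effect of over 70% in size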
Summary of the method: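 Unlinked Zika NS2B hydrophilic domain–NS3 protease complex at 25 nM in 10 mM Tris-HCl pH 8.0, 0.01% Tween 20, with an AMC peptide substrate. Fluorescence change (340/450 nm) over 15 min at room temperature, normalized to controls, fitted to 4-parameter Hill.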

[2] = Primary qHTS for small molecule stabilizers of the endoplasmic reticulum resident proteome: Secreted ER Calcium Modulated Protein (SERCaMP) assay (AID 1508630); further: on the % scale 0 is the no-effect control and ±100 the full control effect
Summary of the method: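 GLuc-SERCaMP-expressing SH-SY5Y cells, pretreated 16 h with compound, are challenged with thapsigargin to empty ER calcium stores; after 4 h, coelenterazine is added directly to the medium and luminescence is imaged.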

[3] = target: Cytochrome P450 1A2 (Homo sapiens) (UniProt P05177); test: p450-cyp1a2 (AID 410; calls by dose curve; further: potency means the concentration at half of the fitted maximal effect;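 on activity change, negative = inhibition: -100% = full effect of reference inhibitor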)
Chain of Cytochrome P450 1A2 (Homo sapiens) (P05177 whole entry, looked up): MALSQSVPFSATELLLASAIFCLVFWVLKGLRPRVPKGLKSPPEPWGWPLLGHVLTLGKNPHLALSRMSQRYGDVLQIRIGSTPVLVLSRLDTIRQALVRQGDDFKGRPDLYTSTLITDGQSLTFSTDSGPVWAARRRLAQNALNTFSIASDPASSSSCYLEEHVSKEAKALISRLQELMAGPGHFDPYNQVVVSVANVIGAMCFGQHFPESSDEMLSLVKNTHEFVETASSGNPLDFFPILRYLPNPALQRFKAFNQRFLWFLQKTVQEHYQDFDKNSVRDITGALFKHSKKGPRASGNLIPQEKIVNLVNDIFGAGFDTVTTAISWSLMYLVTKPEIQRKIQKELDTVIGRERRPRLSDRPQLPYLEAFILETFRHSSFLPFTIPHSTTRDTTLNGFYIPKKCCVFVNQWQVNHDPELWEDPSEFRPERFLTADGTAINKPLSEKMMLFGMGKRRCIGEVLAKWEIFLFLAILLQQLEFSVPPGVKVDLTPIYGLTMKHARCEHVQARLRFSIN
Summary of the method: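 20nM CYP1A2 with 100uM Luciferin-ME (at Km) in 100mM KPO4; compound preincubated 10 min, NADPH regeneration added, 60 min at room temperature. Luciferin quantified by luminescence after detection reagent; normalized to 57 uM furafylline.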

[4] = target: Glucocorticoid receptor (Homo sapiens) (UniProt P04150); test: GR-GFP Redistribution (AID 450;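 active means compounds whose dose series gives a full or clear partial fitted curve of increased nuclear translocation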; further: potency means the concentration at half of the fitted maximal effect); details: U2OS GR-GFP nuclear translocation, laser cytometry, 2 h
Chain of Glucocorticoid receptor (Homo sapiens) (P04150 whole entry, looked up, the tested form may be a part): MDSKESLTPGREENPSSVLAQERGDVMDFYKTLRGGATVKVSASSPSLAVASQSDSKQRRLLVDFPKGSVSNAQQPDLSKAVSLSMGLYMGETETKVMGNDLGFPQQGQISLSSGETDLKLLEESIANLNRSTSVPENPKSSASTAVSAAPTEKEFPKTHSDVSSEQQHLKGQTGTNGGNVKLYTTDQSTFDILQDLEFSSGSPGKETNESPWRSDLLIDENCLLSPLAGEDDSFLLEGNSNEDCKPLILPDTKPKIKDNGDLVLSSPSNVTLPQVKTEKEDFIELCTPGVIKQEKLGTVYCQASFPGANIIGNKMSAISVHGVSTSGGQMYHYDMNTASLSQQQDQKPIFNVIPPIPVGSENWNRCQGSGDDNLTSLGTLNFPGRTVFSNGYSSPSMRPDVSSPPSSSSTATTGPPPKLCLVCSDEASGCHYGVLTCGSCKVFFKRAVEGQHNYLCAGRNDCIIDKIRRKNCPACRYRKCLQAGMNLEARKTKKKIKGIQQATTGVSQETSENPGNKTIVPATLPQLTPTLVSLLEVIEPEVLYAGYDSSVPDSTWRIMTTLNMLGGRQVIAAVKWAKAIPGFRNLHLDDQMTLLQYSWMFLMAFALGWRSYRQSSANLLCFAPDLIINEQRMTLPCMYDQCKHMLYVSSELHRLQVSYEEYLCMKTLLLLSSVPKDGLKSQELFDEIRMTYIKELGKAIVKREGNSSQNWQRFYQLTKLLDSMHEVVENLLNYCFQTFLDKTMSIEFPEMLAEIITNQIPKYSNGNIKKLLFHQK

[5] = target: Glucocorticoid receptor (Homo sapiens) (UniProt P04150); test: GR-EFC Redistribution (AID 451; calls by dose curve; further: potency means the concentration at half of the fitted maximal effect); details: CHO-K1 GR-EFC translocation, beta-gal luminescence, 2 h
Summary of the method: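 CHO-K1 cells expressing nuclear EA and GR-ED fragments of b-gal; compounds titrated up to 46 uM final, 2 h at 37 C. GR nuclear translocation read as complemented b-gal luminescence after 1 h RT detection.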

[6] = target: Mitogen-activated protein kinase 10 (Mus musculus) (UniProt Q61831); test: JNK3 AlphaScreen Assay (AID 530; active means well fitted curve in either direction with a large enough effect, not every such curve was filed as active;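 further: kinase came from lysate of stimulated human HepG2 cells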; further: potency means the concentration at half of the fitted maximal effect)
Summary of the method: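 Pre-activated (IL-1β/TNFα) JNK3 in HepG2 lysates phosphorylates biotin-GST-cJun(1-79), 10 uM ATP; anti-phospho-cJun(Ser73) AlphaScreen read at room temperature, pH 7.6 Tris buffer. Compounds pre-incubated 15 min as titrations.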

[7] = target: 3',5'-cyclic-AMP phosphodiesterase 4B (Homo sapiens) (UniProt Q07343); test: qHTS Assay for Inhibitors of PDE-IV (AID 607; active means well fitted activation curve with a large enough effect in the main read-out, with a control signal flat, not every such curve was filed as active; further: % of control where 0% means no effect)
Chain of 3',5'-cyclic-AMP phosphodiesterase 4B (Homo sapiens) (Q07343 whole entry, looked up): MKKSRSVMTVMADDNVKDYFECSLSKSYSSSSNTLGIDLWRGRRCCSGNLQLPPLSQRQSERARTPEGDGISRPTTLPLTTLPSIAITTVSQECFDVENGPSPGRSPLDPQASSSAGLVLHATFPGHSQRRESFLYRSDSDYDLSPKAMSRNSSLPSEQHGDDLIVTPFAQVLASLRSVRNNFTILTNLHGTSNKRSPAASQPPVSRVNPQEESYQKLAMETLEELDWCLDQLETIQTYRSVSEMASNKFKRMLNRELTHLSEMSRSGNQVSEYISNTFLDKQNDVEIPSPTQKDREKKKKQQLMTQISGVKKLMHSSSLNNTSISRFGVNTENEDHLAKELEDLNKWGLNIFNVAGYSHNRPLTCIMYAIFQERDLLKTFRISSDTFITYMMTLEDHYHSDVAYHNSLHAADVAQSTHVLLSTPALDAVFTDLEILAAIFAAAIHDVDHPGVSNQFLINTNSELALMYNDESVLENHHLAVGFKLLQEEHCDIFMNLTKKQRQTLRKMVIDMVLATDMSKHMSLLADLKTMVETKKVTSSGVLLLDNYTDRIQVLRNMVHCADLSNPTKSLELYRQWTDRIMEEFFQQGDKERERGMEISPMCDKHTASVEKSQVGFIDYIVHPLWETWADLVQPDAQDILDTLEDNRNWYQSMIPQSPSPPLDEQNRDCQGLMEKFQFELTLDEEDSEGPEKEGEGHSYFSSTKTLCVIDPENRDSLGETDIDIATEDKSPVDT
Summary of the method: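 Cell-based read-out of cAMP via a modified cyclic nucleotide-gated channel and membrane potential dye (535/590 nm) in HEK293 cells expressing PDE4 endogenously. Compounds tested up to 22.9 uM final; 100 uM RO 20-1724 reference.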

[8] = target: Guanine nucleotide-binding protein G(i) subunit alpha-1 (Homo sapiens) (UniProt P63096); test: qHTS Assay for Inhibitors of RGS12 GoLoco Motif Activity (Green Fluorophore) (AID 879);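 further: 0% = labeled peptide with Gαi1 and full inhibition = labeled peptide alone without protein; negative values mean loss of peptide binding seen as reduced polarization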
Chain of Guanine nucleotide-binding protein G(i) subunit alpha-1 (Homo sapiens) (P63096 whole entry, looked up): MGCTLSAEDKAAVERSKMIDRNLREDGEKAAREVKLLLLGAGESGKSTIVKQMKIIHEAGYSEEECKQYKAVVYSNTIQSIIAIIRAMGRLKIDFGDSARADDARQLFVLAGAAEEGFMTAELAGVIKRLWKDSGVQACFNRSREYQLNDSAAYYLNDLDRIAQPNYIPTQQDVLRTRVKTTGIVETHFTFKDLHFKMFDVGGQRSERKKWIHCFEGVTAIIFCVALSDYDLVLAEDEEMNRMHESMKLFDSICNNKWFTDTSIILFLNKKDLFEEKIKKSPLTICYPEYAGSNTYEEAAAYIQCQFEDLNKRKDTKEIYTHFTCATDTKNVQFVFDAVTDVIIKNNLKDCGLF
Summary of the method: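 Fluorescence polarization assay: 50 nM Gαi1 with 10 nM FITC-labeled RGS12 GoLoco peptide in 10 mM Tris pH 7.5, 150 mM NaCl, 0.1 mM GDP, 0.05% NP40, 10 min at room temperature with compound.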

[9] = target: Cytochrome P450 3A4 (Homo sapiens) (UniProt P08684); test: qHTS Assay for Activators of Cytochrome P450 3A4 (AID 885); further: nearly all actives have a fitted effect of over 65% in size
Summary of the method: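 Signal was normalized against complete inhibition by 57 uM ketoconazole. The reaction used 20nM CYP3A4 with 25uM Luciferin-PPXE, 10-min compound preincubation and a 60-min NADPH-supported step at RT.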

[10] = target: Cytochrome P450 2C19 (Homo sapiens) (UniProt P33261); test: qHTS Assay for Inhibitors and Substrates of Cytochrome P450 2C19 (AID 899); further: potency means the concentration at half of the fitted maximal effect; nearly all actives have a fitted effect of over 60% in size
Summary of the method: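 Signal comes from luciferase acting on luciferin released by CYP2C19-mediated hydroxylation of Luciferin-H EGE, 10uM (KM). Assay mix: 5nM enzyme, 50mM KPO4; 60 min at 37C with NADPH regeneration. Data normalized against 57uM ketoconazole.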

[11] = target: Pyruvate kinase PKM (Homo sapiens) (UniProt P14618); test: qHTS Assay for Activators of Human Muscle Pyruvate Kinase (AID 954; active means well fitted curve in the direction sought with a large enough effect, not every such curve was filed as active;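 further: 0% = uninhibited enzyme and -100% = no enzyme or full thiadiazolimine inhibition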)
Chain of Pyruvate kinase PKM (Homo sapiens) (P14618 whole entry, looked up): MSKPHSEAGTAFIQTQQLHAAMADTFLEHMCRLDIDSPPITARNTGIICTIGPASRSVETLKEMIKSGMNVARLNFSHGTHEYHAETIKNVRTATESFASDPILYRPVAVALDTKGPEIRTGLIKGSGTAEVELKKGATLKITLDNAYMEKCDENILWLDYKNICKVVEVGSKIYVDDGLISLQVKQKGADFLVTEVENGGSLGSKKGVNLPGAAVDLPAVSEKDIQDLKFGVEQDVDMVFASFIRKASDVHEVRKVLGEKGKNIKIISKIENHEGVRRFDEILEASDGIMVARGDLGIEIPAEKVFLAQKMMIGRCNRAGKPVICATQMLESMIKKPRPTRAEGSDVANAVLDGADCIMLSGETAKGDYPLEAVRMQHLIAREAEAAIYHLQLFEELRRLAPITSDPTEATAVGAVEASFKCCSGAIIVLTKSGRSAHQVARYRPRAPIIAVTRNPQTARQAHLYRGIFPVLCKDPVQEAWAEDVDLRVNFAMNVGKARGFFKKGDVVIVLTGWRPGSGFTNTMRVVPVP
Summary of the method: (§1)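 Human PKM2 activity is measured as ATP generation, detected by luciferase-coupled luminescence. The enzyme (0.1 nM) acts on 0.5 mM PEP and 0.1 mM ADP for 1 h at ambient temperature; data are normalized to uninhibited and full-inhibition wells.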

[12] = target: Pyruvate kinase PKM (Homo sapiens) (UniProt P14618); test: qHTS Assay for Inhibitors of Human Muscle Pyruvate Kinase (AID 958); details: purified human PKM enzyme activity
Summary of the method: as §1

[13] = target: Pyruvate kinase (Leishmania mexicana) (UniProt Q27686); test: qHTS Validation Assay for Activators of Leishmania Mexicana Pyruvate Kinase (AID 959)
Summary of the method: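 Eight-point qHTS titrations in triplicate, data normalized to DMSO neutral control. Reaction: 0.2 nM LmPYK E451W mutant, 0.5 mM PEP, 0.1 mM ADP, 7 mM MgCl2, pH 7.2, one hour at room temperature; luminescent ATP detection.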

[14] = target: Alpha-galactosidase A (Homo sapiens) (UniProt P06280); test: Counterscreen for Glucocerebrosidase Inhibitors: qHTS Assay for Human alpha-Galactosidase at pH 4.5 (AID 992); further: 0% is about no effect
Chain of Alpha-galactosidase A (Homo sapiens) (P06280 whole entry, looked up): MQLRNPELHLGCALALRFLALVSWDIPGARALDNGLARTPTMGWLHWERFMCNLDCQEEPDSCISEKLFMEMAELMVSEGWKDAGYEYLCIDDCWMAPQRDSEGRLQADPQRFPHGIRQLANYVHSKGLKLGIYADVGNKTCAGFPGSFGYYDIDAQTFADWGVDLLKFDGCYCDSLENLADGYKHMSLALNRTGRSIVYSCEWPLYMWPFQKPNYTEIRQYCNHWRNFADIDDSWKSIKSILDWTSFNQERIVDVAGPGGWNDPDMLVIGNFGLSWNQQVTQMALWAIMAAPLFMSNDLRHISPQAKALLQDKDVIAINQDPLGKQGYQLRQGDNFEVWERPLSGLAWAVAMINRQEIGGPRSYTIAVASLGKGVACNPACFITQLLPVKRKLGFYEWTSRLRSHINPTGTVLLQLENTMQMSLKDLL
Summary of the method: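 Quantitative HTS: compounds tested from 0.7 nM up to 77 uM against 2 nM enzyme with 80 uM 4-MU alpha-D-galactopyranoside. The 20 min room-temperature reaction is stopped with 1M NaOH/1M glycine, pH 10.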

[15] = target: alpha-glucosidase (Oryza sativa, rice) (UniProt Q653V4); test: Counterscreen for Glucocerebrosidase Inhibitors: qHTS Assay for Rice alpha-Glucosidase at pH 5.0 (AID 997);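 further: 0% = full activity with enzyme and -100% = basal without enzyme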
Summary of the method: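 Rice alpha-glucosidase (4 nM final) with 400 uM 4-methylumbelliferyl-alpha-D-glucopyranoside in citrate buffer pH 5.0, 20 min at room temperature, stopped at pH 10; fluorescence 365/440 nm, compounds 0.7 nM–77 uM, AC50 from Hill fits.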

[16] = target: DNA dC->dU-editing enzyme APOBEC-3G (Homo sapiens) (UniProt Q9HC16); test: qHTS for inhibitors of Vif-A3G interactions: Validation (AID 588379); further: potency means the concentration at half of the fitted maximal effect; on activity change, negative = inhibition: 0% is about no effect
Chain of DNA dC->dU-editing enzyme APOBEC-3G (Homo sapiens) (Q9HC16 whole entry, looked up): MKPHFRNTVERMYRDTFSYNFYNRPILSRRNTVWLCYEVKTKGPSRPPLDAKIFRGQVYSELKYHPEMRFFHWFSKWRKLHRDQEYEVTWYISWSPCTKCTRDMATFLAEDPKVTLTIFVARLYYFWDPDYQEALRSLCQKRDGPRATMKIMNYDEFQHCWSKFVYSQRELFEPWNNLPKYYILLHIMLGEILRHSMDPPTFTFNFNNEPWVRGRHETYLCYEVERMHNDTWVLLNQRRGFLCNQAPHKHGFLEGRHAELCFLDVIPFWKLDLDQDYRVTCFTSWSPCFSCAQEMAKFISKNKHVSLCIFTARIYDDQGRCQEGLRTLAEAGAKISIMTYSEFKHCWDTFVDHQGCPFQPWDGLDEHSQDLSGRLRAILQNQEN
Summary of the method: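 HeLa cells stably expressing Vif and A3G-eYFP, 700 cells/well, incubated overnight at 37 deg C, then exposed to compound overnight at 37 deg C. Inhibition of Vif-mediated degradation read as increased yellow fluorescence (Ex 488/Em 500-530) by laser-scanning cytometry.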

[17] = Counterscreen qHTS for small molecule stabilizers of the endoplasmic reticulum resident proteome: GLuc-NoTag assay (AID 1508627); further: potency means the concentration at half of the fitted maximal effect;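 on activity change, negative = inhibition: SH-SY5Y cells given compound then 100 nM thapsigargin to empty ER calcium; 0% = thapsigargin alone and -100% = DMSO vehicle control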
Summary of the method: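 SH-SY5Y cells stably expressing constitutively secreted GLuc without SERCaMP tag, exposed to compound for 19 hr, then to 100 nM thapsigargin for 4 hr at 37C. Medium luciferase was read by coelenterazine luminescence without lysis.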

[18] = Cell Viability qHTS for small molecule stabilizers of the endoplasmic reticulum resident proteome (AID 1508629); details: cell viability counter-screen, 100 nM thapsigargin for final 4 h;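 further: human SH-SY5Y neuroblastoma cells carrying the GLuc-SERCaMP reporter; compound exposure about 46 h in total before the viability read; on the % scale 0 is the no-effect control and ±100 the full control effect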
[19] = Confirmatory qHTS for small molecule stabilizers of the endoplasmic reticulum resident proteome: Secreted ER Calcium Modulated Protein (SERCaMP) assay (AID 1508628); further: on the % scale 0 is the no-effect control and ±100 the full control effect; nearly all actives have a fitted effect of over 40% in size
Summary of the method: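 SH-SY5Y cells stably expressing GLuc-SERCaMP, treated 16 h with compound (primary 1.53, 7.67, 38.3 uM; confirmation 11 concentrations, up to 76.6 uM), then 100 nM thapsigargin for 4 h. Secreted Gaussia luciferase in medium read by coelenterazine luminescence.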

[20] = AP1 Signaling Pathway (AID 357; active means well fitted curve in either direction with a large enough effect, not every such curve was filed as active;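 further: ME-180 reporter cells stimulated with EGF at its EC50 level; on the % scale 0 is the no-effect control and ±100 the full control effect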); details: ME-180 (cervical carcinoma) AP-1-bla reporter, EGF-induced, beta-lactamase ratio, 5 h; at 38 µM (top of the series)
Summary of the method: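 Titration-series screen for positive or negative modulators of EC50 EGF-induced signaling in ME-180 cells carrying an AP-1-driven beta-lactamase reporter. After 5 hours at 37 degrees Celsius, CCF4 460nm/530nm emission ratio gave %Activity; AC50 values derived.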

[21] = NFAT Signaling Pathway (AID 444; active means well fitted curve in either direction with a large enough effect, not every such curve was filed as active;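 further: carbachol stimulus at about its EC50 of 1 µM final; on the % scale 0 is the no-effect control and ±100 the full control effect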); details: Jurkat NFAT-bla M1, carbachol, beta-lactamase ratio, 5 h; at 38 µM (top of the series)
Summary of the method: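 Jurkat cells with NFAT-driven β-lactamase reporter and co-expressed M1 receptor, stimulated with carbachol (final 1 uM, ~EC50), compound titration, 5 h at 37 °C. CCF4 loaded 1 h at RT; 460/530 nm ratio gave %activity and AC50.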

[22] = target: Cytochrome P450 2D6 (Homo sapiens) (UniProt P10635); test: qHTS Assay for Inhibitors and Substrates of Cytochrome P450 2D6 (AID 891); further: potency means the concentration at half of the fitted maximal effect; nearly all actives have a fitted effect of over 60% in size
Chain of Cytochrome P450 2D6 (Homo sapiens) (P10635 whole entry, looked up): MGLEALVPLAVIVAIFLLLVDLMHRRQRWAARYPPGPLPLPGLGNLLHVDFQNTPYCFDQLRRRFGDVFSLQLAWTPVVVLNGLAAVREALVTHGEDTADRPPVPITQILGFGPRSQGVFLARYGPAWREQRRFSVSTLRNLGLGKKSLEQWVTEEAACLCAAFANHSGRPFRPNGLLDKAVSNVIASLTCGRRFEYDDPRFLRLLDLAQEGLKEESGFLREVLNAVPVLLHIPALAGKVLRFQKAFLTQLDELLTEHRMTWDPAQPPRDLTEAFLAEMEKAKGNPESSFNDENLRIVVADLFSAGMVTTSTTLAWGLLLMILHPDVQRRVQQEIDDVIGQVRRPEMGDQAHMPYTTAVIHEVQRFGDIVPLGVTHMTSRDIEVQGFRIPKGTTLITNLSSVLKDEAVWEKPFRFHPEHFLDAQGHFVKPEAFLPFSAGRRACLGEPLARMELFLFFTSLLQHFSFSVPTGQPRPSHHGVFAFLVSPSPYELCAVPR
Summary of the method: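 Human CYP2D6 (5 nM) with 30 uM Luciferin-ME EGE (at Km) in 100 mM KPO4, compound preincubated 10 min, then NADPH regeneration system for 60 min at room temperature. Luciferin read by luminescence; normalized to 1.43 uM quinidine.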

[23] = target: Muscarinic acetylcholine receptor M1 (Rattus norvegicus) (UniProt P08482); test: qHTS Assay for Antagonists of Acetylcholine Muscarinic M1 Receptor: Kinetic Measurement of Intracellular Calcium Response (AID 943); further: nearly all actives have a fitted effect of over 75% in size
Chain of Muscarinic acetylcholine receptor M1 (Rattus norvegicus) (P08482 whole entry, looked up): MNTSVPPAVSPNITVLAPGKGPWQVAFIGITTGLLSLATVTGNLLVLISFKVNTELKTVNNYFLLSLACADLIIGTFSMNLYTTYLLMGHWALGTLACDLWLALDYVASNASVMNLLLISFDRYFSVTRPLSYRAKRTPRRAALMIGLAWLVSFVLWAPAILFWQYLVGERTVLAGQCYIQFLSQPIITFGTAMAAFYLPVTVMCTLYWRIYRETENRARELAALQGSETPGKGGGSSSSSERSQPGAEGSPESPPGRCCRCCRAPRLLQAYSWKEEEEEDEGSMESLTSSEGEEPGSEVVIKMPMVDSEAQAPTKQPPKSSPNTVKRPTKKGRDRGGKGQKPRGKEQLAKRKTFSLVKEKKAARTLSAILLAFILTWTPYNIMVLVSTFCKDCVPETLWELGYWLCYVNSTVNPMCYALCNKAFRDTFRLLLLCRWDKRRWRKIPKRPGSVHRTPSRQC
Summary of the method: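 CHO cells expressing rat M1 receptor, Fluo-4 loaded, preincubated 10 min with compound, then stimulated with EC80 carbachol (100 nM final). Kinetic calcium fluorescence over 4 min; response taken as peak over basal signal.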

[24] = qHTS Assay for Lipid Storage Modulators (AID 1519; calls by dose curve); details: Drosophila S3 cells, BODIPY lipid droplet/cell ratio, laser cytometry, cells loaded with oleic acid
Summary of the method: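 Cells seeded at 5,000 per well were treated with compounds over a concentration series and loaded with oleic acid (400 uM, as added). Lipid droplet fluorescence (488 nm excitation, 500-530 nm channel) was read by laser-scanning cytometry and normalized to 20 uM Triacsin C.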

CCCCC/C=C\C/C=C\C/C=C\C/C=C\CCCC(=O)O[C@@H](CO)COC(=O)CCCCCCCCCCCCCCCCC
inactive: activity change, negative = inhibition [1] 6.26% [at 6.83 µM] | activity change, negative = inhibition [2] -0.0647% [at 3.88 µM]

CN(C)c1ccc(/C=C2/C(=O)Nc3ccccc32)cc1
inactive: Potency [4] > 46 µM | Potency [5] > 46 µM | Potency [7] | outcome [8] | Potency [9] | outcome [11] | Potency [13] | outcome [14] | outcome [15] | Potency [1] | max response [18] 8.84%
active: Potency [3] 398 nM and 100 nM | Potency [6] 5.01 µM | Potency [10] 20 µM | Potency [12] 3.16 µM | Potency [16] 26.6 µM | Potency [17] 35.5 µM

N=C(CC(O)COc1ccccc1-c1ccccc1)N1CCCCC1 (stereo not given)
inactive: Potency [1] | Potency [19]

C[C@]12CC3CC(N)(C1)C[C@@](C)(C3)C2
-24.5%: max response ([24]; measured here: cell count channel max response)
active: Potency [22] 0.316 µM
-26.5%: max response ([24]; measured here: lipid channel max response)
inactive: activity change, negative = inhibition [20] 19.1% | Potency [3] | activity change, negative = inhibition [21] -5.02% | Potency [4] > 46 µM | Potency [5] > 46 µM | Potency [6] | Potency [7] | outcome [8] | Potency [23] | outcome [11] | outcome [14] | outcome [15] | activity change, negative = inhibition ([24]; at 57.5 µM (top of the series)) -0.0594% | Potency [16] | Potency [1] | Potency [17] | max response [18] -0.737%

NCC(O)COc1cccc2ccccc12 (stereo not given)
inactive: Potency [1] | Potency [2]

CCCCCCCC/C=C\CCCCCCCCOC[C@H](COP(=O)([O-])OCC[N+](C)(C)C)OC(C)=O
inactive: activity change, negative = inhibition [1] 11.8% [at 6.83 µM] | activity change, negative = inhibition [2] -15.7% [at 3.88 µM]
